Measured values published in PubChem BioAssay.
Activity calls are given as the source filed them.

Experiments:
[1] = binders of probe aFSTL3 on microarray, primary screen, stem cell growth factor project, biochemical, small-molecule microarray, fluorescence 635/667 (AID 1064); details: higher = more signal;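 note: measures binding of the biotinylated anti-FSTL3 antibody to printed compounds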
[2] = binders from COS7 lysate, DM2A8 probe, primary screen, torsin A project, cell lysate, small-molecule microarray, fluorescence 635/667 (AID 1065); details: higher = more signal, COS7 lysate expressing mutant human TOR1A
[3] = binders of probe aFGF2 on microarray, primary screen, stem cell growth factor project, biochemical, small-molecule microarray, fluorescence 635/667 (AID 1067); details: higher = more signal;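 note: measures binding of biotinylated aFGF2 protein to printed compounds on slides; z-score merges feature fluorescence and signal-to-noise across triplicate slides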
[4] = binders of probe aFGF10 on microarray, primary screen, stem cell growth factor project, biochemical, small-molecule microarray, fluorescence 635/667 (AID 1071); details: higher = more signal;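 note: score merges 667 nm spot intensity and signal to noise from triplicate slides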
[5] = target: Neurogenic locus notch homolog protein 2 (Homo sapiens) (UniProt Q04721); experiment: Notch2 binders on small-molecule microarrays, primary screen, biochemical, small-molecule microarray, 635 nm fluorescence, stem cell growth factors (AID 1073); details: Notch2 binding, higher = more signal
[6] = target: Pro-neuregulin-1, membrane-bound isoform (Homo sapiens) (UniProt Q02297); experiment: NRG1 binders on small-molecule microarrays, primary screen, psychiatric disease protein project, biochemical, small-molecule microarray, fluorescence 635/667 (AID 1075); details: NRG1 binding, 635 nm fluorescence, higher = more signal;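 note: score combines 667 nm spot fluorescence with signal to noise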
Sequence of Pro-neuregulin-1, membrane-bound isoform (Homo sapiens) (Q02297 whole entry, looked up, the tested form may be a part, canonical isoform): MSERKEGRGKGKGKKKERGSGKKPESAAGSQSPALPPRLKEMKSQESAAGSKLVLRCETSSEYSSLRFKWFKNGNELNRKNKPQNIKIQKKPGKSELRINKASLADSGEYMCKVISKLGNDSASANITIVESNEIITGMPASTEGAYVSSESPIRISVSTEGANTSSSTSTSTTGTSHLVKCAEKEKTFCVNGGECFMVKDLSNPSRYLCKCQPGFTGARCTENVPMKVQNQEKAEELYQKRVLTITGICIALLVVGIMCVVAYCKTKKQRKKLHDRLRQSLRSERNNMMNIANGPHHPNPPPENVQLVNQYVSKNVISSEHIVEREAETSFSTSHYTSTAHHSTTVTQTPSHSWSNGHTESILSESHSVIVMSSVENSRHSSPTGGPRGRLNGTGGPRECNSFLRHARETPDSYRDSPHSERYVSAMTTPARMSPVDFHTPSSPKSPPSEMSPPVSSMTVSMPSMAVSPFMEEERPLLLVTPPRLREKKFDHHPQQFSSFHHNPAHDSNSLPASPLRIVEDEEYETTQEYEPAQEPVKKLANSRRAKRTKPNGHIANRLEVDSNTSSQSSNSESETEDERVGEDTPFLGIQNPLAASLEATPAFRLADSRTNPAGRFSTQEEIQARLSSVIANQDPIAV

[7] = system: Neuregulin-1 EGF-like domain; experiment: binders of neuregulin-1 EGF-like domain, primary screen, biochemical, small-molecule microarray, 635 nm fluorescence (AID 1081); details: small-molecule microarray binding, higher = more signal;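 note: binding of the protein to compounds printed on small-molecule microarray slides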
[8] = FRG1 promoter luciferase signal modulators, primary screen, FRG1 inhibition for FSHD, cell-based, C2C12 myotubes, firefly/Renilla luciferase, luminescence (AID 1084); details: higher = more signal, called active from +8 up or from −8 down
[9] = binders of probe aFST on microarray, primary screen, stem cell growth factor project, biochemical, small-molecule microarray, fluorescence 635/667 (AID 1086); details: higher = more signal;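 note: score merges 667 nm fluorescence with signal-to-noise of each printed compound spot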
[10] = binders of probe aHhip on microarray, primary screen, stem cell growth factor project, biochemical, small-molecule microarray, fluorescence 635/667 (AID 1087); details: higher = more signal;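 note: score merges spot fluorescence at 667nm with spot signal to noise ratio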
[11] = system: PRMT1 (protein arginine N-methyltransferase 1); experiment: PRMT1 binders on small-molecule microarrays, primary screen, biochemical, small-molecule microarray, 635 nm fluorescence (AID 1088); details: small-molecule microarray binding, higher = more signal;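 note: binding of Prmt1 protein to compounds spotted on small-molecule microarray slides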
[12] = yeast growth modulation, basal conditions, primary screen, YJM789 clinical isolate, OD600, 24 h (AID 1089);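 note: growth of clinical yeast isolate S. cerevisiae YJM 789 seeded 1000 cells per well; test concentration not given here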; details: S. cerevisiae YJM789 growth, higher = more signal, called active from +8 up or from −8 down
[13] = fission yeast growth modulation, primary screen, strain 972, OD600, 24 h, no modulator (AID 1090);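 note: basal condition with compound alone and no growth modifier present; test concentration not given here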; details: S. pombe 972 growth, higher = more signal, called active from +8 up or from −8 down
[14] = S. cerevisiae growth modulation with rapamycin, primary screen, strain BY4716, OD600, 96 h (AID 1091); details: higher = more signal, called active from +8 up or from −8 down; note: test concentration not given here
[15] = target: Torsin-1A-interacting protein 2 (Homo sapiens) (UniProt Q8NFQ8); experiment: LULL1 binders on small-molecule microarray, primary screen, cell lysate, human LULL1 lysate, 635/667 nm fluorescence (AID 1092); details: hLULL1 lysate binding, 635 nm fluorescence, higher = more signal;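 note: probe is lysate of COS7 cells overexpressing human LULL1; score merges per-feature 667 nm fluorescence with signal-to-noise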
Sequence of Torsin-1A-interacting protein 2 (Homo sapiens) (Q8NFQ8 whole entry, looked up): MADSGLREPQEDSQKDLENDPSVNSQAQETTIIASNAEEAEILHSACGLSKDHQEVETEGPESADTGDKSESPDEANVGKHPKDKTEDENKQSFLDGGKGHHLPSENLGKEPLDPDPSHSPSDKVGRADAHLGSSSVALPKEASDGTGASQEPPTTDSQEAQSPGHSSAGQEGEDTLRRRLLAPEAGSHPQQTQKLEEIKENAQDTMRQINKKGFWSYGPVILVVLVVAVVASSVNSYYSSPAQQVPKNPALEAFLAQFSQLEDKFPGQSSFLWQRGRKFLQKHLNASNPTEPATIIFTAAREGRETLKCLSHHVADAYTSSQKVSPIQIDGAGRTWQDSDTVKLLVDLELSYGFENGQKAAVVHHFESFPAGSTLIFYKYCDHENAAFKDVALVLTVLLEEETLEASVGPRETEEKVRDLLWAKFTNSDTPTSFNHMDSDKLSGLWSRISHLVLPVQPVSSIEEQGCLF

[16] = E. coli growth modulation, two-sided OD650, primary screen, E. coli filamentation project, strain DRC41, 24 h (AID 1093); details: OD650, 24 h, higher = more signal, called active from +8 up or from −8 down;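 note: MC1000 strain lacking acrAB efflux and sulA so SOS filamentation is blocked; test concentration not given here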
[17] = small-molecule microarray binders of probe aLefty2, primary screen, biochemical, biotinylated probe, 635/667 nm fluorescence (AID 1094); details: higher = more signal;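 note: score merges spot fluorescence near 667 nm with spot signal-to-noise ratio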
[18] = system: Noggin (protein binding on small-molecule microarray); experiment: Noggin binders on small-molecule microarray, primary screen, biochemical, 635/667 nm fluorescence (AID 1095); details: 635 nm fluorescence, higher = more signal;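 note: score merges 667 nm feature fluorescence with signal to noise over triplicate slides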
[19] = target: Neurogenic locus notch homolog protein 3 (Homo sapiens) (UniProt Q9UM47); experiment: NOTCH3 binders on small-molecule microarray, primary screen, biochemical, 635/667 nm fluorescence (AID 1096); details: NOTCH3 binding, 635 nm fluorescence, higher = more signal
Sequence of Neurogenic locus notch homolog protein 3 (Homo sapiens) (Q9UM47 whole entry, looked up): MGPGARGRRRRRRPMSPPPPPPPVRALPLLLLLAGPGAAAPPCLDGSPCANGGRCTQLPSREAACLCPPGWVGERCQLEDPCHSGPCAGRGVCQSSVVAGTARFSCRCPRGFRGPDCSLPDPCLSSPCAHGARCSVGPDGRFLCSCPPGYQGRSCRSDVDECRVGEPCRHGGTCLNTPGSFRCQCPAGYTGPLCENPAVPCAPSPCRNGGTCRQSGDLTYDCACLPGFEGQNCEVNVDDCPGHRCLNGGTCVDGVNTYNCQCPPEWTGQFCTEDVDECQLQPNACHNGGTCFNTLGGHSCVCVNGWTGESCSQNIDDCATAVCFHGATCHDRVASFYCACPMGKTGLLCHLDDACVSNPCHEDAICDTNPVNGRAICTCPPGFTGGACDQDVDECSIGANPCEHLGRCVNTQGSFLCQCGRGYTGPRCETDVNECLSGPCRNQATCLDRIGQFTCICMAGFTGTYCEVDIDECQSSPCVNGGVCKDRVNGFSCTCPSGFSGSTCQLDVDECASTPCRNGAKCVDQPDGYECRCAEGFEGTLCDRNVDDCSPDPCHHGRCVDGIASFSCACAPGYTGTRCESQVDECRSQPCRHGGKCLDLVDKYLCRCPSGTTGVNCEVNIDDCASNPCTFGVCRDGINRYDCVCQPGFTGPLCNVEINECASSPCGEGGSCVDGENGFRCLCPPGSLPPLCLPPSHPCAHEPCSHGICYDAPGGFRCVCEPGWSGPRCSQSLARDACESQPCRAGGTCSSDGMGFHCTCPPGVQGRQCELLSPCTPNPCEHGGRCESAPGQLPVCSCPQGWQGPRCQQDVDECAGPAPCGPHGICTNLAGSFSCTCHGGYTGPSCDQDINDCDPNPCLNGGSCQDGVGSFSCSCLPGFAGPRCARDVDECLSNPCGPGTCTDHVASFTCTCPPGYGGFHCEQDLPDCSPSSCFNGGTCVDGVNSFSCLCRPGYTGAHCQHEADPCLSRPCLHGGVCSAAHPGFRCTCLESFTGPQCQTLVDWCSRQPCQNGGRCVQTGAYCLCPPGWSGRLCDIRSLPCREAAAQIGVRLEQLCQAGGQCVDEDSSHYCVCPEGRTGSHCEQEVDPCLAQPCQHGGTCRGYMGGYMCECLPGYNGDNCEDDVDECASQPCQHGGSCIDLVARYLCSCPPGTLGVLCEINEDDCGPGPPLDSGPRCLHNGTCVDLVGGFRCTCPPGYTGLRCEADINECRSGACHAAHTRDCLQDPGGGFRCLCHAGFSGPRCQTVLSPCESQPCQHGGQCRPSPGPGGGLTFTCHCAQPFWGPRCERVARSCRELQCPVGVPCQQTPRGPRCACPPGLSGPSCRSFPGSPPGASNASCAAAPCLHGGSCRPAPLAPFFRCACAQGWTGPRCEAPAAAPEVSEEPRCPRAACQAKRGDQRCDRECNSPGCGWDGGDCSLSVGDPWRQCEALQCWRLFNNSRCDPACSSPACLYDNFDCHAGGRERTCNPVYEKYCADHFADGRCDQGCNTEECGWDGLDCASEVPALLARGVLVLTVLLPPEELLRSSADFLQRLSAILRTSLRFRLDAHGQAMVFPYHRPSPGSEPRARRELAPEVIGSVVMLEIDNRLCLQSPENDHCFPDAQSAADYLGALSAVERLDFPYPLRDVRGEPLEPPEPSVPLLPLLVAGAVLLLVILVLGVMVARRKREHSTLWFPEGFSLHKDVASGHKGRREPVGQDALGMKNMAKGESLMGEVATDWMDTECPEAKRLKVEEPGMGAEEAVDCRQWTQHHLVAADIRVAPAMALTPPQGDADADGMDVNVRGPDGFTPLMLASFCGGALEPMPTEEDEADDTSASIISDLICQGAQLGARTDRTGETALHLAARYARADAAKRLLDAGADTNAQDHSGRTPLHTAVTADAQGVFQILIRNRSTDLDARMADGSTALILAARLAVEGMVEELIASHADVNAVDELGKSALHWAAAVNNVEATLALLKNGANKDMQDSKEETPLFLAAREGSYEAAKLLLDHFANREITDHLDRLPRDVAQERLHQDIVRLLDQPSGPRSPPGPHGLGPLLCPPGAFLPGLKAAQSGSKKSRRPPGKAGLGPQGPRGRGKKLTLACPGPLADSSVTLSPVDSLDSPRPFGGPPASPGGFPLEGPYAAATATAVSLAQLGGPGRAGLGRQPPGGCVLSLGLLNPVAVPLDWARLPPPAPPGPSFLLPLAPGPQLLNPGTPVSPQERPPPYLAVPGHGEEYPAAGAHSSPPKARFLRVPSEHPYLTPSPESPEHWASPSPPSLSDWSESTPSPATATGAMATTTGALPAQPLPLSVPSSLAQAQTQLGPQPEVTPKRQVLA

[20] = small-molecule microarray binders of probe aEGFR, primary screen, biochemical, biotinylated probe, 635/667 nm fluorescence (AID 1097); details: higher = more signal;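 note: probe is a biotinylated anti-EGFR antibody binding compounds printed on slides; score combines fluorescence near 667 nm and signal to noise of each spot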

Structure (SMILES)	composite z-score [1]	composite z-score [2]	composite z-score [3]	composite z-score [4]	composite z-score [5]	composite z-score [6]	composite z-score [7]	z-score [8]	composite z-score [9]	composite z-score [10]	composite z-score [11]	z-score [12]	z-score [13]	z-score [14]	composite z-score [15]	z-score [16]	composite z-score [17]	composite z-score [18]	composite z-score [19]	composite z-score [20]
COc1cc2c(cc1OC)CN(C(=O)[C@H]1[C@@H]3C(=O)O[C@@H](c4ccccc4)[C@@H](c4ccccc4)N3[C@@H](c3ccccc3OCCO)[C@]13C(=O)Nc1ccc(C#CC4(O)CCCCCC4)cc13)CC2	-0.0648	0.705	0.0605	1.01	1.1	1.76	1.35	-2.24 (inactive)	0.319	0.245	1.55	1.71 (inactive)	0.519 (inactive)	4.28 (inactive)	2.83	2.54 (inactive)	0.0028	1.19	1.11	0.0965
C[C@]1(C(=O)NCc2ccccc2)c2ccccc2C(=O)N(Cc2cc(C(F)(F)F)cc(C(F)(F)F)c2)[C@H]1c1ccc(CO)cc1	0.158	1.05	0.168	0.149	1.04	0.196	1.23	-1.65 (inactive)	0.185	-0.359	1.58	-2 (inactive)	-3.22 (inactive)	-2.11 (inactive)	1.51	2.13 (inactive)	0.339	0.583	0.655	0.18
C[C@@H]1NC(=O)CC=C[C@@H](C)[C@@H]2C=C[C@H](O)[C@@H](COC(=O)[C@H](C)NC(=O)CC=C[C@@H](C)[C@@H]3C=C[C@H](O)[C@@H](COC1=O)O3)O2	-0.703	0.0339	-0.0511	0.216	0.0211	-0.428	-0.247	0.587 (inactive)	0.229	-0.0994	0.0027	-1.07 (inactive)	-2.24 (inactive)	-0.764 (inactive)	-0.178	0.602 (inactive)	-0.221	0.464	0.108	-0.0262
CC(C)CNC(=O)[C@@]1(C)c2ccccc2C(=O)N(Cc2ccc(OC(F)(F)F)cc2)[C@H]1c1ccc(CO)cc1	1.39	-0.37	-0.0149	-0.925	-1.71	-0.81	0.257	-3.49 (inactive)	-0.291	-0.353	-0.379	-0.545 (inactive)	-0.808 (inactive)	-0.53 (inactive)	0.932	1.52 (inactive)	0.117	-1.13	-1.27	-0.112
C=CCC(OC(C)=O)[C@@H]1[C@@H](N(Cc2cc3ccccc3o2)C(=O)Cc2ccc(F)cc2)c2cc(OCCCO)ccc2N1C(=O)c1ccc(-c2ccccc2)cc1 (stereo not given in full)	0.117	-0.103	-0.116	-0.263	-0.079	-0.399	-1.03	0.051 (inactive)	0.141	-0.0645	-1.44	-0.277 (inactive)	-0.801 (inactive)	-0.76 (inactive)	0.292	1.64 (inactive)	-0.0598	-0.737	-1.02	-0.178
N#Cc1ccc(NN2C(C(O)c3ccc(I)cc3)C=CC3C(=O)N(c4ccccc4)C(=O)C32)cc1 (stereo not given)	0.0909	-0.0384	0.105	0.587	1.32	1.76	1.28	-2.73 (inactive)	0.857	0.0854	1.16	0.647 (inactive)	2.19 (inactive)	3.88 (inactive)	3.47	-1.38 (inactive)	0.247	-0.0788	1.07	0.0601
CCCCCCc1nc(C2CC2)c(C)c2c1[Si](C(C)C)(C(C)C)OC2	0.411	0.159	-0.167	-0.588	-0.923	-0.322	-0.629	-0.139 (inactive)	-0.266	-0.0672	-1.09	-2.2 (inactive)	-3.58 (inactive)	-1.75 (inactive)	-0.492	1.69 (inactive)	-0.0591	0.168	-1.26	-0.202
O=C(N1CCCCC1)[C@@]1(CCS(=O)(=O)c2ccccc2)N=C(c2ccc(OCCCO)cc2)O[C@H]1c1ccccc1	0.151	0.529	0.236	0.685	1.4	0.0933	1.23	-0.144 (inactive)	1.51	-0.0645	1.24	-0.418 (inactive)	-0.938 (inactive)	30.4 (active)	3.63	0.943 (inactive)	0.0971	0.688	1.12	-0.0828
CO[C@H]1COC(=O)CC=C[C@H](C)[C@@H](OC)COC(=O)CC=C[C@@H]1C	-0.623	1.7	-0.0775	0.227	-0.209	-0.768	0.692	-1.12 (inactive)	-0.055	-0.0994	0.656	-0.49 (inactive)	-1.5 (inactive)	-0.98 (inactive)	-0.787	0.898 (inactive)	-0.169	0.764	-0.119	-0.0273
CC(C)[Si]1(C(C)C)OCc2cc(C3CC3)nc(-c3ccccc3)c21	0.322	0.598	-0.119	-1.2	-1.27	-0.291	-0.531	-1.03 (inactive)	-0.135	-0.261	0.168	-0.604 (inactive)	-3.7 (inactive)	-1.39 (inactive)	-0.431	2.13 (inactive)	-0.142	-0.246	-0.802	-0.216
